This passage reports growth results from PubChem BioAssay (NCI).

The panel holds about 83,000 compounds, 20% with a hit somewhere; the sample as a whole holds those more often.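 Interpretation: 100, growth as untreated; towards 0, rising growth inhibition; 0, no net growth; 0 to -100, cell death. Compounds scoring below 10 were considered active.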 Unmarked numbers belong to inactive results. Activity calls are given as the source filed them.

Some test systems named below: T-47D breast; BT-549 breast; MDA-MB-435 melanoma; SW-620 colon; MCF7 breast; HCT-116 colon; HCC-2998 colon; KM12 colon.
What all share (experiment): NCI-60 one-dose screen, 48 h (100 = growth as untreated, 0 = no growth, -100 = all killed)
Conditions in all cases: 10 µM unless noted

As for `COc1c(B(O)O)cccc1-c1nc2c(F)cc3[nH]ncc3c2c2c1CCCC2`, the growth with T-47D breast is 8.61% (active); with BT-549 breast, -46.1% (active); in the experiment with MDA-MB-435 melanoma, 8.04% (active); in the experiment on SW-620 colon, 1.12% (active); with MCF7 breast, -3.83% (active); in the experiment with HCT-116 colon, 2.84% (active). In addition, the growth was 1.17% (active) in the experiment with HCC-2998 colon and -12.1% (active) with KM12 colon.
As to `CCC(C)N(CCNc1cc(OC)cc2cccnc12)CC(C)C` (stereo not drawn), the growth in the experiment with T-47D breast is 6.53% (active); in the experiment on BT-549 breast, 106%; with MDA-MB-435 melanoma, 109%; with SW-620 colon it was 85.5%; with MCF7 breast it was 12.6%; in the experiment with HCT-116 colon it was 66.9%. The growth is 96% in the experiment with HCC-2998 colon and 97.5% in the experiment on KM12 colon.
Turning to `CC(=O)O[C@@H]1C[C@]2(C(C)C)O[C@@]1(C)[C@@H]1CCC(C)=C1[C@@H]2OC(=O)/C=C/c1ccccc1`, the growth in the experiment on T-47D breast was 76.8%; with BT-549 breast it was 105%; with MDA-MB-435 melanoma, 91.9%; with SW-620 colon, 90.6%; with HCT-116 colon, 88.5%; in the experiment with HCC-2998 colon, 103%. Besides, the growth in the experiment on KM12 colon is 92.8%.
Turning to `c1ccc2cc(C[n+]3ccn(CCCCCCCCCCn4cc[n+](Cc5ccc6ccccc6c5)c4)c3)ccc2c1`, the growth in the experiment on T-47D breast is -0.597% (active); in the experiment on BT-549 breast, -39.6% (active); in the experiment with MDA-MB-435 melanoma, 18.2%; in the experiment on SW-620 colon, 23.2%; with HCT-116 colon, 13.3%; with HCC-2998 colon, 25.2%. In addition, the growth in the experiment on KM12 colon was -5.93% (active).
As to `COc1ccc(/C=C(\C#N)n2nnc3cc(Cl)ccc32)cc1`, the growth in the experiment on T-47D breast was 17.2%; in the experiment on BT-549 breast, -1.84% (active); in the experiment on MDA-MB-435 melanoma, -61.6% (active); in the experiment on SW-620 colon it was 8.09% (active); in the experiment with MCF7 breast it was 1.74% (active); with HCT-116 colon it was -9.51% (active). Also, the growth was -30.2% (active) with HCC-2998 colon and 5.89% (active) in the experiment with KM12 colon.
Consider `NS(=O)(=O)c1ccccc1NC(=O)Nc1nc2ccccc2s1`, for which the growth was 87.3% in the experiment on T-47D breast; 98.2% in the experiment with BT-549 breast; 103% with MDA-MB-435 melanoma; 101% with SW-620 colon; 98.8% in the experiment on HCT-116 colon; 95.8% in the experiment on HCC-2998 colon. In addition, the growth in the experiment with KM12 colon was 104%.
As to `O=C1/C(=C/c2cn(-c3ccccc3)nc2-c2ccccc2)SC(=S)N1C1CCCCC1`, the growth was 97% in the experiment on T-47D breast; 114% with BT-549 breast; 98.8% with MDA-MB-435 melanoma; 96% in the experiment with SW-620 colon; 90.1% with HCT-116 colon; 108% in the experiment on HCC-2998 colon. For the same molecule, the growth in the experiment on KM12 colon was 102%.
As for `CCCCC1=C(P(=O)(O)O)N[C@H](C(=O)O)CS1`, the growth with T-47D breast is 96.7%; in the experiment with BT-549 breast, 102%; in the experiment on MDA-MB-435 melanoma it was 101%; with SW-620 colon, 96.9%; in the experiment with HCT-116 colon, 96.5%; with HCC-2998 colon, 89.2%. Besides, the growth with KM12 colon is 110%.
Regarding `O=C1/C=C/[C@@H](O)[C@@H]2C[C@@H](O)C[C@H]2/C=C/CCC[C@H](CCc2ccccc2)O1`, the growth in the experiment with T-47D breast was 15.1%; in the experiment with BT-549 breast it was 9.81% (active); in the experiment on MDA-MB-435 melanoma it was 5.95% (active); with SW-620 colon it was -9.76% (active); in the experiment on HCT-116 colon it was -73.6% (active); with HCC-2998 colon, 15.9%. Further, the growth with KM12 colon was -50.5% (active).
Take `Cc1nc2sc(C(=O)Nc3cccc(Br)c3)c(N)c2cc1C(O)c1ccccc1` (stereo not drawn): the growth in the experiment with T-47D breast was 43.2%; in the experiment with BT-549 breast it was 53.7%; in the experiment on MDA-MB-435 melanoma, 4.05% (active); with SW-620 colon, 31%; in the experiment with HCT-116 colon, 16.2%; with HCC-2998 colon, 18.2%. In the experiment with KM12 colon, the growth is 22.8%.
`N#Cc1nc(-c2ccc(F)cc2)oc1S(=O)(=O)N1CCCCC1`: the growth with T-47D breast is 2.97% (active); in the experiment on BT-549 breast it was 80%; in the experiment with MDA-MB-435 melanoma it was 83.8%; in the experiment with SW-620 colon, -72.2% (active); in the experiment with HCT-116 colon, -19.4% (active); in the experiment on HCC-2998 colon it was 105%. Moreover, the growth in the experiment with KM12 colon was 99.1%.
With `NC(=O)c1c(NC(=O)c2ccc3ccccc3c2)sc2c1CCC(=O)C2`, the growth with T-47D breast is 33.4%; in the experiment on BT-549 breast, 20.9%; with MDA-MB-435 melanoma, 92.8%; with SW-620 colon, 14.3%; with HCT-116 colon, 7.15% (active); in the experiment with HCC-2998 colon, 107%. Besides, the growth in the experiment with KM12 colon is 34.9%.
As for `O=C(/C=C(/C=C/c1ccc2[nH]ccc2c1)OB(F)F)/C=C/c1ccc2[nH]ccc2c1`, the growth in the experiment on T-47D breast is 6.23% (active); with BT-549 breast, -28.2% (active); with MDA-MB-435 melanoma, -4.54% (active); with SW-620 colon, 6.41% (active); in the experiment with HCT-116 colon, -79% (active); in the experiment with HCC-2998 colon, -88.3% (active). In the experiment with KM12 colon, the growth was -5.34% (active).
For the molecule `O=C1Nc2ccccc2/C1=C/c1cccn1CCCCn1c2ccccc2c(=O)c2ccccc21`, the growth in the experiment with T-47D breast was 5.03% (active); in the experiment with BT-549 breast, 74.5%; in the experiment on MDA-MB-435 melanoma, 92.7%; with SW-620 colon, 98.8%; in the experiment with HCT-116 colon it was 74.2%; with HCC-2998 colon it was 40.5%. For the same molecule, the growth in the experiment on KM12 colon is 13%.
Turning to `c1cc2c(ccc3[nH]c(-c4ccc5[nH]ncc5c4)c4c(c32)CCCC4)n1`, the growth in the experiment with T-47D breast was 38.9%; in the experiment on BT-549 breast it was 53.2%; with MDA-MB-435 melanoma it was 68.9%; in the experiment with SW-620 colon, 60.8%; in the experiment on HCT-116 colon, 38%; in the experiment on HCC-2998 colon it was 93.6%. Also, the growth in the experiment with KM12 colon was 67.9%.
As to `OCCn1cc(-c2nc(-c3c[nH]c4ncccc34)cs2)c2ccccc21`, the growth is 37.3% in the experiment on T-47D breast; 76% in the experiment with BT-549 breast; 52.1% in the experiment with MDA-MB-435 melanoma; 91.5% in the experiment on SW-620 colon; 85.2% in the experiment on HCT-116 colon; 52% with HCC-2998 colon.
Regarding `COc1cc2c(cc1OCCCN1CCN(CCCOc3cc4c(cc3OC)C(=O)N3CCC[C@H]3C=N4)CC1)C=CC(C)(C)O2`, the growth was -55.2% (active) with T-47D breast; -100% (active) with BT-549 breast; -72.9% (active) in the experiment with MDA-MB-435 melanoma; -100% (active) in the experiment on SW-620 colon; -96% (active) with HCT-116 colon; -82.1% (active) in the experiment on HCC-2998 colon. Further, the growth in the experiment on KM12 colon was -82% (active).
`CCOC(=O)c1nn(-c2ccc(S(N)(=O)=O)cc2)c2nc(C)cc(=O)n12`: the growth with T-47D breast is 106%; with BT-549 breast it was 106%; with MDA-MB-435 melanoma, 105%; in the experiment on SW-620 colon, 106%; in the experiment with HCT-116 colon it was 106%; with HCC-2998 colon, 109%. Also, the growth in the experiment with KM12 colon was 102%.
